Screens deposited in PubChem by Johns Hopkins Ion Channel Center.
CHT allo act: allosteric activators of human choline transporter CHT. CHT-expressing cells, membrane potential dye, choline EC20; hits give high values; LV-AA mutant CHT in HEK293 cells. B-score at 10 µM. hit rate 0.49% among 310,000. AID 488977;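 active = initial fluorescence not abnormally high and integrated response B-score, plate-corrected, over 3 SD above library mean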
ANO1 activ: mouse TMEM16A channel activation, primary screen. AID 623877. hit rate 0.3% among 340,000. B-score at 10 µM. Q8BHY3. HEK293 TMEM16A/YFP-H148Q/I152L, iodide quench fluorescence; hits give low values;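 active = fluorescence-ratio B-score plate-corrected deviation score at least 3 library SD below zero, with starting fluorescence score within 5 deviations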;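 note: channel opened by trigger with iodide after compound preincubation; score built on the fluorescence ratio of max minus min over baseline; more negative score means more quench and so TMEM16A activation or potentiation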
Target sequence (Q8BHY3 whole entry, looked up): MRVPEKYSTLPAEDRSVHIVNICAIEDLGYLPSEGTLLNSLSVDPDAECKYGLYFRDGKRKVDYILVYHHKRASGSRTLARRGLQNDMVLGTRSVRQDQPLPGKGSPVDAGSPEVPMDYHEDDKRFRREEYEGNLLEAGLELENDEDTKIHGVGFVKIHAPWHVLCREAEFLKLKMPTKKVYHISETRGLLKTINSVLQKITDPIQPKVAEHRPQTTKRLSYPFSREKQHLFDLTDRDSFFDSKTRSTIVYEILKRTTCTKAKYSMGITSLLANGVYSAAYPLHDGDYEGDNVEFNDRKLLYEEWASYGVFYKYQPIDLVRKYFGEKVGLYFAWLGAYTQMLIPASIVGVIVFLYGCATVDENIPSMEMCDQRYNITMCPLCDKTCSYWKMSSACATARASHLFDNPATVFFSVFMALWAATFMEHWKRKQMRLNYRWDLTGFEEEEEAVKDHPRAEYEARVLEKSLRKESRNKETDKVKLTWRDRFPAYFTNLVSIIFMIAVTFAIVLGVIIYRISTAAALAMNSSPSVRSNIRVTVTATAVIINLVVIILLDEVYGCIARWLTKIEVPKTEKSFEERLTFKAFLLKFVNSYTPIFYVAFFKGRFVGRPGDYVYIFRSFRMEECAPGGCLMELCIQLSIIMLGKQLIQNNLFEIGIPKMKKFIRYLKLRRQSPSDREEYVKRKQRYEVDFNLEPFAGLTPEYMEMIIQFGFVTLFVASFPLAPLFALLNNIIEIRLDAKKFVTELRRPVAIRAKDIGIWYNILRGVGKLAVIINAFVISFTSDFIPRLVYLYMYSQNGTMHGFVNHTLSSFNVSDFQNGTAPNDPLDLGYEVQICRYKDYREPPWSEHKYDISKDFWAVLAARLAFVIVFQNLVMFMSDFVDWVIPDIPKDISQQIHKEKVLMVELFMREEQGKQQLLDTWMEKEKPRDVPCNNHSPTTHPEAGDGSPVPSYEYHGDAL
CHT block: human CHT choline transport inhibition | Q9GZV3 | CHT-expressing cells, membrane potential dye, choline response; hits give low values | B-score at 10 µM | hit rate 0.86% among 310,000;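 active = B-score over 3 SD under the library average, and starting fluorescence ratio not unusually high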;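 note: choline stimulus applied at its EC90 after an EC20 pre-addition; B-score computed on integrated fluorescence ratio after choline addition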
TMEM16A inh: inhibitors of mouse TMEM16A calcium-activated chloride channel; HEK293 TMEM16A/YFP iodide influx fluorescence, ionomycin; Q8BHY3; hit rate 1.2% among 310,000; normalized B-score (activity score, 25-100; higher = stronger inhibition) at 10 µM;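 active = ratio plate-corrected score three or more library SD toward inhibition, starting fluorescence score within five deviations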;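 note: score derived from kinetic fluorescence span divided by baseline fluorescence per well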
CHT activ conf: confirmation of human choline transporter (CHT) activators. activation, % at 10 µM. shares compounds with CHT allo act. CHT-expressing cells, membrane potential dye fluorescence (FDSS); % of choline EC20–EC90 response window; HEK293 expressing CHT LV-AA mutant; choline added at its EC20. hit rate 91% among 2,500;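 active = primary screen active, with duplicate mean activation above negative control mean plus 3 SD, cut at about 11% in these data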
HEK293 MP dye: CHT activator counter-screen hit in parental HEK293 cells. ratio readout change at 10 µM, hits read low. shares compounds with CHT allo act. hit rate 62% among 2,500. membrane potential dye fluorescence (FDSS); measured after EC20 choline addition;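 active = duplicate-averaged ratio beyond 3 SD from buffer wells, up or down, though filed actives are nearly all decreases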
The depositor's hits bear a star; i = inactive; . = no result given. An excerpt weighted towards active compounds, which were near 2.3% of everything screened.

SMILES	CHT allo act	ANO1 activ	CHT block	TMEM16A inh	CHT activ conf	HEK293 MP dye
Cc1ccc(-c2nc3ncccn3c2NC2CCCCC2)o1	i	i	i	i	35.9*	i
CCn1c(SCC(=O)NCCc2ccccc2)nnc1-c1cccs1	i	i	i	i	.	.
COc1ccc2cc(C(=O)Nc3ccccc3)sc(=O)c2c1OC	i	i	i	i	.	.
O=C(O)CCc1nn2cnc3sc4c(c3c2nc1=O)CCCC4	i	i	i	i	54.3*	-42.6*
O=C(O)CSc1nc2c(cnn2-c2ccccc2)c(=O)n1-c1ccc(Br)cc1	i	i	i	i	.	.
CCCOc1nc2c(c(=O)n(C)c(=O)n2C)n1C	i	i	i	i	.	.
CCCCOC(=O)N1CCOCCOCCOCC1	i	i	i	i	16.8*	i
O=C(c1ccc(Cl)cc1)c1cc([N+](=O)[O-])ccc1N1CCOCC1	i	i	i	i	49.9*	i
CCOc1ccc2c(c1)sc(N)[n+]2Cc1cc(C)cc2cccnc12	11.2*	i	i	i	51.9*	-33.6*
c1cc(-c2nnc(-c3ccncc3)o2)ccn1	8.74*	i	i	i	76.9*	-59.5*
Cn1c(=O)c2c(SCCN3CCOCC3)nc(C3CCCC3)nc2n(C)c1=O	7.41*	i	i	i	42.1*	-30.3*
O=C(CSc1nnc(-c2ccccc2)n1Cc1ccco1)NCc1ccc2c(c1)OCO2	i	i	i	i	.	.
CCCC(c1nnnn1CS(=O)(=O)c1ccc(C)cc1)N1CCN(c2ccccc2)CC1 (stereo unspecified)	7.03*	i	i	i	14.4*	i
O=C(NCCCn1ccnc1)c1cc(-c2ccncc2)nc2ccccc12	6.32*	i	i	i	59.9*	-59.3*
CSc1ccc(CN(C)C(=O)C(c2ccccc2)c2ccccc2)cc1	7.08*	i	i	i	34.3*	i
COc1ccc(NC(=S)NCCN2CCOCC2)c(OC)c1	i	i	i	i	.	.
O=C(c1ccccc1)c1cc([N+](=O)[O-])ccc1N1CCOCC1	i	i	i	i	57.4*	i
C=CCc1c(C)nc(C)nc1N/N=C/c1ccc([N+](=O)[O-])cc1	i	i	i	i	.	.
Nc1nc(SCC(=O)Nc2ccc([N+](=O)[O-])cc2)[nH]c(=O)c1NC(=O)c1ccc(Br)cc1	i	i	i	i	.	.
CC(C)Cn1c(N)c(C(=O)COC(=O)c2ccccc2F)c(=O)n(C)c1=O	i	i	i	i	.	.
O=C(N/N=C/c1ccco1)c1ccc(N2CCCC2=O)cc1	7.73*	i	i	i	59.4*	-70.5*
COc1ccc2c(c1)sc(N)[n+]2Cc1cc(C)cc2cccnc12	9.55*	i	i	i	54.1*	-37.7*
Nc1nc2c(s1)CCc1ccccc1-2	i	i	i	i	.	.
Cc1ccc(S(=O)(=O)Nc2nncs2)cc1	9.46*	i	i	i	-2.9	i
CNC(=S)Nc1cc(S(=O)(=O)Nc2cc(Cl)ccc2Cl)ccc1N1CCCC1	i	i	i	i	14.4*	i
SMILES	CHT allo act	ANO1 activ	CHT block	TMEM16A inh	CHT activ conf	HEK293 MP dye
CCCCN(CC)CCNC(=O)CCC(=O)Nc1ccc2nc(N3CCN(C)CC3)cc(C)c2c1	i	i	i	i	41.6*	i
Cc1cc(N2CCN(C)CC2)nc2ccc(NC(=S)NCCCN3CCc4ccccc4C3)cc12	i	i	i	i	.	.
CCCCn1c(=N)n(CCOc2ccc(C)cc2)c2ccccc21	9.71*	i	i	i	25.0*	i
CN1C2Cc3c(n(C)c4ccccc34)C1CC=C2CO (stereo unspecified)	.	i	.	.	.	.
O=P(c1ccccc1)(c1ccccc1)C(c1ccccn1)P(=O)(c1ccccc1)c1ccccc1	8.49*	i	i	i	33.9*	i
Nc1c(N(CCO)C(=O)c2ccccc2OCc2ccccc2Cl)c(=O)[nH]c(=O)n1Cc1ccccc1	.	i	.	.	.	.
CCOc1cc(N2CCOCC2)c(OCC)cc1NC(=O)COC(=O)c1cc2ccccc2cc1O	7.47*	i	i	i	16.6*	i
COCCNC(=O)C(=O)NCCN1CCNCC1	i	i	i	i	.	.
CCOC(=O)C1CCCN(c2c(NCCc3ccc(Cl)cc3)c(=O)c2=O)C1 (stereo unspecified)	i	i	i	i	.	.
CCN1CCN(c2cc(C)c3cc(NC(=O)c4ccc(C)c(C)c4)ccc3n2)CC1	i	i	i	i	.	.
CCc1ccc(-n2cc(-c3ccc(F)cc3)[n+]3c2SCCC3)cc1	13.8*	i	i	i	81.8*	i
Cc1noc(C)c1CSCC(=O)N(C)CC(=O)Nc1ccc(Cl)c(C(F)(F)F)c1	i	i	i	i	.	.
CN(C)CCCOc1nc2c(c(=O)n(C)c(=O)n2C)n1C	9.15*	i	i	i	48.7*	-55.1*
CCOC(=O)C1(CCc2ccccc2)CCN(Cc2cc(OC)c(OC)cc2OC)CC1	10.5*	i	i	i	55.9*	i
COc1ccccc1N=C(C)C1=C(O)CC(c2ccccc2)CC1=O (stereo unspecified)	9.67*	i	i	i	56.3*	i
CC(C)c1nc2oc3c(NCC4CCCO4)ncnc3c2c2c1CCC2 (stereo unspecified)	i	i	i	i	.	.
Clc1ccc(Cn2ncc3c(N4CCCC4)ncnc32)cc1	i	i	i	i	.	.
C=CCn1c(C(CC)CC)nc2ccccc21	i	i	i	i	.	.
Cc1cccc(Oc2coc3cc(OC(=O)c4cc5ccccc5oc4=O)ccc3c2=O)c1	i	i	i	i	.	.
CC(NC(=O)NC12CC3CC(CC(C3)C1)C2)c1ccc2c(c1)OCO2 (stereo unspecified)	i	i	i	i	.	.
Cc1cc(-c2ccccc2)nc2[n+]1CCN2C	7.5*	i	i	i	60.5*	-58.7*
COc1ccc(C(=O)C(CCCCC(CN(C)C)C(=O)c2ccc(OC)cc2)CN(C)C)cc1 (stereo unspecified)	i	i	i	i	15.3*	-27.2*
O=C(Nc1ccccc1)c1ccc[n+](Cc2ccc([N+](=O)[O-])cc2)c1	i	i	i	i	41.9*	-31.8*
CN1C(=O)C(C)(C)c2cc(S(=O)(=O)N3CCN(c4cccc(Cl)c4)CC3)ccc21	i	i	i	i	.	.
